Source: PMC4336329 (PLoS ONE, 2015)
Screen size: about 310,000 compounds; about 14,000 (4.5%) showed an effect of 50% or more. Effects have a minus sign here. Only a selection was taken, and strong results are over-represented in it overall.

Each molecule was assayed against human ether-à-go-go-related gene (hERG) potassium channel (human, UniProt Q12809) (assay: primary screen, population patch clamp on CHO cells stably expressing hERG; higher = less effect of the substance).
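Note: peak tail current of the secondary pulse compared with the same well before compound.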

Sequence of human ether-à-go-go-related gene (hERG) potassium channel (Q12809 whole entry, looked up): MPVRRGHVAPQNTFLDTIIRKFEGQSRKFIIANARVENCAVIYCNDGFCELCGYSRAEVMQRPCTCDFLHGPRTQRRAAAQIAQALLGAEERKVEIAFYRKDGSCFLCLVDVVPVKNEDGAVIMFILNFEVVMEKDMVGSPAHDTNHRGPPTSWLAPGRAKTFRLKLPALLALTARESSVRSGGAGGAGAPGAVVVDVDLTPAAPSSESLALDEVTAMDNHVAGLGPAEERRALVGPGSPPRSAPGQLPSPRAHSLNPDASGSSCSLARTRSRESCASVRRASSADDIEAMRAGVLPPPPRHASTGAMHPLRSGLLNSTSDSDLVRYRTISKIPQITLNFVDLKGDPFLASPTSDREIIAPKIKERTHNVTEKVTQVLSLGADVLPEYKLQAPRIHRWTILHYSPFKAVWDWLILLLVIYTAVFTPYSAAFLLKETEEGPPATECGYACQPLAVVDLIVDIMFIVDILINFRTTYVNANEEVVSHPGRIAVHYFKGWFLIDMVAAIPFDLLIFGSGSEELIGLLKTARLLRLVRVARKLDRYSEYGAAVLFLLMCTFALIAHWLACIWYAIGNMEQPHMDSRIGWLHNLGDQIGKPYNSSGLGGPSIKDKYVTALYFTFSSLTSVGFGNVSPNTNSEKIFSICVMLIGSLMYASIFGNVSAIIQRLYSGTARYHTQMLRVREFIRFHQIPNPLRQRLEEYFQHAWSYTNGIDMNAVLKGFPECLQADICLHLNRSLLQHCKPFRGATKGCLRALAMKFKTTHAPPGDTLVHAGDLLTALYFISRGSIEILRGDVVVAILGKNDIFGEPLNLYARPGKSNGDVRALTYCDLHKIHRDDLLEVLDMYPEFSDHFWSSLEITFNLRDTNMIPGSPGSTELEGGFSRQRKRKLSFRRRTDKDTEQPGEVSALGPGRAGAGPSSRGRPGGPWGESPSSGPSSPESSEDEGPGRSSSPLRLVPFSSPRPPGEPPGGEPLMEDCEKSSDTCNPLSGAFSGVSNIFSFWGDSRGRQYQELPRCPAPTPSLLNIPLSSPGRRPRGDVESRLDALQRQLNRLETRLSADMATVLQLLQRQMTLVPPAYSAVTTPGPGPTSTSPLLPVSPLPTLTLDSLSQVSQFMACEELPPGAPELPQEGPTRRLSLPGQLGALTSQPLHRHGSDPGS

Point of comparison: `CCOC(=O)C1=C(O)/C(=C\c2ccc(O)c(OCC)c2)N=C1C`, “hERG current change (%, negative = inhibition) at 10uM” value 8.17%. Against it:
- NC(=S)N/N=C/c1ccc(C23CC4CC(CC(C4)C2)C3)cc1 — higher, 23.2%
- CN1CCc2cc3c(cc2[C@H]1[C@@H]1OC(=O)c2c1ccc1c2OCO1)OCO3 — lower, 7.02%
- O=C1C(=O)N(CC2CCCO2)C(c2ccco2)/C1=C(/O)c1ccc(F)cc1 (stereo not drawn) — lower, -13.4%
- COc1cnc(SCc2c(Cl)cccc2Cl)nc1Cl — lower, -1.4%
- COC(=O)c1cccc(CSc2nnc(C)s2)c1 — lower, -1.67%
- Nc1c(Cl)c(Cl)nc(C(=O)OCC(=O)N2CCCC2=O)c1Cl — lower, -22.5%
- O=C(OCC(=O)N1CCCC1=O)c1nc(Cl)c(Cl)c(Cl)c1Cl — lower, -60.4%
- O=C(OCC(=O)N1CCCC1=O)c1ncc(Cl)c(Cl)c1Cl — lower, 0.304%
- COc1cccc(C(=O)Nc2cc(-c3cn4cccnc4n3)ccc2C)c1 — lower, -12%
- O=C1C=C(Nc2ccc(Cl)cc2)C(=O)N1c1ccc(Cl)cc1 — higher, 9.57%
- O=C(NCCc1ccccc1)c1ccccc1Cl — lower, 3.33%
- O=C(NCCC(=O)N(CCc1ccccc1)Cc1ccccc1)c1ccccc1Cl — lower, -72.9%
- O=C(NCCC(=O)N(CCc1ccccc1)Cc1ccccc1)c1ccc(Br)cc1 — lower, -44.9%
- C1CCC(NC2=NCCC2)CC1.Cl — lower, -1.01%
- O=C(O)Cn1nc(C(F)(F)F)c2c1CCC2 — higher, 20.4%
- CCCN1C2CCCC1CC(NC(=O)c1ccc(C(C)(C)C)cc1)C2 (stereo not drawn) — lower, -37.1%
- CCCN1C2CCCC1CC(NC(=O)c1ccccc1F)C2 (stereo not drawn) — lower, -21.7%
- CCCN1C2CCCC1CC(NC(=O)c1ccc(OC)cc1)C2 (stereo not drawn) — lower, -30.1%
- CCCN1C2CCCC1CC(NC(=O)c1ccccc1)C2 (stereo not drawn) — lower, -18.9%
- CCCN1C2CCCC1CC(NC(=O)c1ccc(F)cc1)C2 (stereo not drawn) — lower, -55.3%
- CCCN1C2CCCC1CC(NC(=O)c1ccc(Br)cc1)C2 (stereo not drawn) — lower, -66.3%
- CCc1ccc(NCc2ccc(OC)c(Cn3ccnc3)c2)cc1 — lower, -10.5%
- O=C(O)CCCC(=O)N1N=C(c2c(-c3ccccc3)c3cc(Cl)ccc3[nH]c2=O)CC1c1cccs1 (stereo not drawn) — higher, 23.2%
- Cc1c(C(=O)NCc2ccco2)oc2ccc(S(=O)(=O)N3CCC4(CC3)OCCO4)cc12 — lower, -19.7%
- CCCCCCCN1C(Nc2ccccc2)=NC[C@@H]1C — lower, -68%
- Cc1ccc(CCN2C(Nc3ccccc3)=NC[C@@H]2C)cc1 — lower, -35.9%
- CC(C)CCCN1C(Nc2ccccc2)=NC[C@@H]1C — lower, -11.4%
- c1ccc(CCCCN2C(Nc3ccccc3)=NC[C@@H]2Cc2ccccc2)cc1 — lower, -71.5%
- CCCCN1C(Nc2ccccc2)=NC[C@@H]1C — higher, 14.4%
- CCN1C(Nc2ccccc2)=NC[C@@H]1Cc1ccccc1 — lower, -26%
- CCCCN1C(N)=NC[C@@H]1Cc1ccccc1 — lower, 0.376%
- CCCCN1C(Nc2ccccc2)=NC[C@@H]1Cc1ccccc1 — lower, -66.1%
- C[C@H]1CN=C(Nc2ccccc2)N1CCc1ccccc1 — lower, -9.89%
- CCCCCCCN1C(Nc2ccccc2)=NC[C@@H]1Cc1ccccc1 — lower, -83.3%
- CCN1C(Nc2ccccc2)=NC[C@@H]1C — higher, 15.2%
